Among all 310,000 compounds or so, about 14,000 (4.5%) showed an effect of 50% or more. Effects have a minus sign here. The full list was thinned out, with strong results kept by preference.
Target: human ether-à-go-go-related gene (hERG) potassium channel (human, UniProt Q12809)
Assay: primary screen, population patch clamp on CHO cells stably expressing hERG; higher = less effect of the substance
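Also: peak tail current of the secondary pulse compared with the same well before compound.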

human ether-à-go-go-related gene (hERG) potassium channel, sequence (Q12809 whole entry, looked up): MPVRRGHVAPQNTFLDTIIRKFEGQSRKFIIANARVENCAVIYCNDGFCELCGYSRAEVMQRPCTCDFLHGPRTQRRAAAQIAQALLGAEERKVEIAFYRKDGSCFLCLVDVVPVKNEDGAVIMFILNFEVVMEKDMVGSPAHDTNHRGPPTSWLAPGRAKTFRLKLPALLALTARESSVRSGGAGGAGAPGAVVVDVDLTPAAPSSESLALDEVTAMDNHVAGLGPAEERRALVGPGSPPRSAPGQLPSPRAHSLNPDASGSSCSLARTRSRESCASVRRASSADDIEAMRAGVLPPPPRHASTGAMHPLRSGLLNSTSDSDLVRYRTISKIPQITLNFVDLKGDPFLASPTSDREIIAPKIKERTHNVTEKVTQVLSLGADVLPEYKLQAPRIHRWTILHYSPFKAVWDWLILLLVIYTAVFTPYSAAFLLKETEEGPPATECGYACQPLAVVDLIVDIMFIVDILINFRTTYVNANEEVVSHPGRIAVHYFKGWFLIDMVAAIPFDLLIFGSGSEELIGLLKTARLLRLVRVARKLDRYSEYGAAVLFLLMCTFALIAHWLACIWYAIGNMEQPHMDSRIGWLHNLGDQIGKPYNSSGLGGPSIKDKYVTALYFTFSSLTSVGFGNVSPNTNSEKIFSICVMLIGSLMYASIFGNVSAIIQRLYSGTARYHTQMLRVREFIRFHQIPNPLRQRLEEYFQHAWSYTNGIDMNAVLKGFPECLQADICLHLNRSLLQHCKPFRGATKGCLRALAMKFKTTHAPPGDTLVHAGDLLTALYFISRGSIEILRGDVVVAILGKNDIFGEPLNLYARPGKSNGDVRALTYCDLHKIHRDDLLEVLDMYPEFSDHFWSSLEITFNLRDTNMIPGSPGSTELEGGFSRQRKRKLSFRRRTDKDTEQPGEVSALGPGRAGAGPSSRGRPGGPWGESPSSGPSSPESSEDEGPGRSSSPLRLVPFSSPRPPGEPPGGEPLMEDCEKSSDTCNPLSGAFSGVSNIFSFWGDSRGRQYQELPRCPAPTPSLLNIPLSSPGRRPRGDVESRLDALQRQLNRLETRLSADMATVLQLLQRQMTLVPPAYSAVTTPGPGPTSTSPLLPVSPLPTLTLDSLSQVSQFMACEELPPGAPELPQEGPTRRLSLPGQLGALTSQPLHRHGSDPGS

SMILES | hERG current change (%, negative = inhibition) at 10uM [%]
Cc1ccccc1-c1nc(CN2CCC(C(=O)NCCCN3CCOCC3)CC2)c(C)o1 | -10.8
O=[N+]([O-])c1ccc(N/N=C/c2cccc(O)c2O)c(S(=O)(=O)N2CCOCC2)c1 | -5.8
CC1CCC(NC(=O)CCS(=O)(=O)c2ccc3c(c2)CC(C)N3C(=O)C2CC2)CC1 (stereo not shown) | 7.85
COc1cccc(NC(=O)N2CCCC2C(=O)Nc2ccc3c(c2)OCO3)c1 (stereo not shown) | 15.8
CCn1cc(CN2CCC(n3nccc3NC(=O)C3CCCC3)CC2)c(C)n1 | -12.4
O=C(CC1C(=O)NCCN1CC(c1ccccc1)c1ccccc1)NCC1CCOCC1 (stereo not shown) | 6.24
Cc1cc(-c2n[nH]c(=S)n2/N=C/C=C/c2ccccc2)n[nH]1 | 6.76
Cc1nc2c3ccccc3nc(NNC(=O)CCC(=O)N3CCN(c4ccc(F)cc4)CC3)n2n1 | -53.2
O=C(Nc1ccc(Cc2ccncc2)cc1)c1ccc(N2CCOCC2)c([N+](=O)[O-])c1 | -59.1
O=C(CCl)N=c1sccn1Cc1ccccc1Cl | -5.61
CC(C)(C)c1csc(NC(=O)c2ccccc2O)n1 | -0.0514
O=C(CCCCCN1C(=O)CCC1=O)Nc1ccc(Cl)c(C(F)(F)F)c1 | -58.7
COc1ccc([C@H]2CC(=O)C=C(c3cccc(C(C)C)c3)C2)cc1 | -2.79
CCOC(=O)C1(CCOC)CCN(Cc2cnc(-c3cccc(C)c3)nc2)CC1 | -5.81
COc1cc(CNC23CC4CC(CC(C4)C2)C3)ccc1OCc1ccccc1.Cl | -64
O=C(N=Nc1c(O)[nH]c2ccccc12)c1ccc(CN2CCOCC2)cc1 | 22.9
O=C(c1cccc(Cl)c1)N1CCC(c2nc3ccccc3[nH]2)CC1 | -38.2
COc1cccc(N2CCN(C(=O)CCSCc3ccccc3F)CC2)c1 | -57.9
CCOc1ccc(N(CC(=O)NCCSCc2ccc(C)cc2)S(C)(=O)=O)cc1 | 10.1
O=C(CCCCCn1c(SCC(=O)c2ccccc2)nc2ccccc2c1=O)NCc1ccco1 | 10.8

SMILES | hERG current change (%, negative = inhibition) at 10uM [%]
COc1cccc(NC(=O)c2cc([N+](=O)[O-])ccc2N2CCN(C)CC2)c1 | -57.7
CC1CCN(CCNC(=O)c2ccc3c(=O)n(Cc4ccc(Cl)cc4)c(=S)[nH]c3c2)CC1 | -15.8
CCCC(=O)NCCc1nc2ccccc2n1CCC | 1.27
Cc1cc(/C=C(/C#N)C(=O)Nc2ccc(Cl)cc2)c(C)n1-c1cccnc1 | -67.5
CCc1nc(NCCCCCO)c2nnn(Cc3ccccc3F)c2n1 | -28.8
CCOCC(=O)Nc1c(C(=O)OCC)oc2ccccc12 | -11.1
O=C1CN(C(=O)c2cccc(F)c2)C(c2ccc(F)cc2)c2cc(F)ccc2N1 (stereo not shown) | -15.4
O=[N+]([O-])c1ccc(NNS(=O)(=O)c2cc(Cl)ccc2Cl)nc1 | -68.8
CCOC(=O)C1CCN(C(=O)c2cc(OCC)c(OCC)c(OCC)c2)CC1 | -3.3
COc1ccc(Cl)cc1N1CCN(CCNC(=O)Nc2ccccc2C)CC1 | -40.1
CCN(CC)C(=O)CSC1=C(C#N)C(c2cccs2)C=C(C)N1 (stereo not shown) | 14.1
CCCCOc1ccc(CSc2n[nH]c(C)n2)cc1 | -1.41
O=C(NC1CCCCC1)C(c1ccc(F)cc1)N(C(=O)c1csnn1)C1CC1 (stereo not shown) | 13.2
CCn1c(SCc2nc3sc(C(=O)O)c(C)c3c(=O)[nH]2)nc2ccccc21 | 3.32
COc1ccc(Cn2nnnc2CN2CCC(O)(c3ccc(F)cc3)CC2)cc1 | -14.5
COc1ccc(C2C3CCCCC3(O)CCN2C(=O)c2cccs2)cc1 (stereo not shown) | 5.52
Cc1ccc(CN2CCN(Cc3cnc(C)[nH]3)CC2CCO)cc1 (stereo not shown) | 10.8
Cc1cc(N2CCN(c3nc(-c4ccccc4)cs3)CC2)c2ccccc2n1 | -23.3
OCCC1CN(Cc2ccn[nH]2)CCN1Cc1ccc(F)c(F)c1 (stereo not shown) | 9.54
Cc1ccc(C2(C(F)(F)F)NC(=O)N3CCCN=C3S2)cc1 (stereo not shown) | 16.5
